# From PubChem
# This is a sample that favours compounds with a hit; in the whole collection about 0.89% have one here.
# L3MBTL1 inh – L3MBTL1 (human) inhibition. AlphaScreen L3MBTL1–H3K9me1 peptide binding. Potency, µM (highest dose often 57.1 µM), without a hit: top-dose activity, negative = inhibition, most hits filed as inhibitors. hit rate 0.66% among 230,000. AID 485360; further: potency means the concentration at half of the fitted maximal effect; on the % scale 0 is the no-effect control and ±100 the full control effect; nearly all actives have a fitted effect of over 60% in size
# Target sequence (Q9Y468 whole entry, looked up): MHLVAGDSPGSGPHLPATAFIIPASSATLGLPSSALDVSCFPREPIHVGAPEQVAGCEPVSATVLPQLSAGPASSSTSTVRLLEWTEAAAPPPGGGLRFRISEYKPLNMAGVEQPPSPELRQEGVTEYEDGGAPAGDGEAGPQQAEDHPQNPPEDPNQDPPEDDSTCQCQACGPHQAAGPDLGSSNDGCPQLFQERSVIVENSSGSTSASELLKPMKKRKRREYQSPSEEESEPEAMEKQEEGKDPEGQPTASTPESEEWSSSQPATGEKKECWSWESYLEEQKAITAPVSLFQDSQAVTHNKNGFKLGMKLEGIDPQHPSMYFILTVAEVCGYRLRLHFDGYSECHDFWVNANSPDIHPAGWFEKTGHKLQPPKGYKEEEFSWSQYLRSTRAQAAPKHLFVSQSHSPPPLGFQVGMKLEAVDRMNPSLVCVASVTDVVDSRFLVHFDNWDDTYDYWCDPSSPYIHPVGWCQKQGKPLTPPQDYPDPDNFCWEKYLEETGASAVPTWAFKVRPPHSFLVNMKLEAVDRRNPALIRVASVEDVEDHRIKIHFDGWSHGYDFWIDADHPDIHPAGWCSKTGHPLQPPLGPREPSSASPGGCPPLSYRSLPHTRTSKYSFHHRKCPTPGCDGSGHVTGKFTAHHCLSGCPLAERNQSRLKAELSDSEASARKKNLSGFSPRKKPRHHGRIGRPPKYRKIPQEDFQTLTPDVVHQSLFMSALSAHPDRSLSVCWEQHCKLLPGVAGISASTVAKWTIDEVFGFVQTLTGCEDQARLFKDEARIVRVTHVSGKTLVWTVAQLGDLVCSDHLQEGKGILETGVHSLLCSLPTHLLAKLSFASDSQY
#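 Displacement of a biotinylated histone H3(1-15) peptide monomethylated at Lys9 (75 nM) from L3MBTL1 (50 nM) was measured by AlphaScreen after a 30 min room-temperature compound incubation; cefsulodin titration served as intraplate control.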
# Eya2 inh – Eya2 (human) phosphatase inhibition. O00167. recombinant Eya2, OMFP fluorescence dephosphorylation (OMFP is methylfluorescein phosphate). Potency, µM (highest dose often 76.9 µM), for inactives: at the highest dose activity, negative = inhibition, most hits filed as inhibitors. hit rate 0.006% among 330,000; further: potency means the concentration at half of the fitted maximal effect; on the % scale 0 is the no-effect control and ±100 the full control effect
#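 Eya2 protein (added as 0.2 uM solution) was preincubated with compound for 10 min at ambient temperature in 50 mM HEPES pH 7.5, 50 mM NaCl, 5 uM MgCl2, 0.05% BSA, 1 mM DTT. OMFP (added at 50 uM) then reacted 10 min; fluorescence read at 485/525 nm.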
# Six1-Eya2 blk – inhibitors of human Six1/Eya2 interaction; Q15475+O00167; AlphaScreen GST-Six1/His-Eya2 binding, biochemical; hits give low values; activity change, % (no concentration beside the values); hit rate 0.56% among 360,000; AID 651725; in the data active means activity change below about -65%; inconclusive means mostly about -30% to -63%; further: on the % scale 0 is the no-effect control and ±100 the full control effect
#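 Compounds are tested against tagged Six1 and Eya2 proteins bridged by glutathione donor and nickel acceptor beads; after a one-hour incubation at 37 °C without light, AlphaScreen emission is recorded.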
# MBNL1 CUG block – inhibitors of human MBNL1 binding to CUG repeat RNA | TR-FRET MBNL1-His/biotin-(CUG)12 binding, 665/545 ratio | hit rate 0.036% among 280,000 | Potency, µM (titrated, usually from 57.5 µM), without a hit: at the top dose activity change, negative = inhibition, hits mostly inhibitors | Q9NR56; active means well fitted inhibition curve with a large enough effect in the signal ratio, with a control signal flat, not every such curve was filed as active; inconclusive means small, poorly fitted or top-dose-only effect, or effect the other way, or a change in a side signal; inactive means no such curve, though single readings can be large or run the other way; the % refers to the signal ratio; further: potency means the concentration at half of the fitted maximal effect; on the % scale 0 is the no-effect control and ±100 the full control effect
#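 Ratiometric TR-FRET (665 over 545 nm, excitation 340 nm) tracks disruption of MBNL1-His/biotin-(CUG)12 complex after 60 min at room temperature, with compounds at 92 nM to 58 uM final.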
# CBFb RUNX1 block – blocks binding between human CBF-beta and RUNX1; Q01196+Q13951; AlphaScreen CBFb-His/RUNX1-biotin binding, biochemical; Potency, µM (top dose mostly 59.8 µM), without a hit: top-dose activity, negative = inhibition, actives largely listed as inhibitors; 230,000 tested, under 10 active; AID 1477; further: % of control where 0% means no effect
#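 AlphaScreen proximity signal reports loss of binding between His-tagged CBF-beta and biotin-labelled RUNX1, each at 30 nM. Proteins are pre-associated for 20 minutes, compounds added for 15 minutes, then beads for 90 minutes, all at ambient temperature.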
# CtBP-E1A inh – blocks the CtBP interaction with E1A; hit rate 0.49% among 340,000; AlphaScreen GST-E1A/His-CtBP binding, 1536-well; hits give low values; AID 651724; activity change, % (no concentration beside the values); in the data active means activity change below about -65%; inconclusive means mostly about -30% to -63%; further: on the % scale 0 is the no-effect control and ±100 the full control effect
#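 In 5 uL wells, 23 nL compound meets equimolar GST-E1A and His-CtBP (5X stock 125 nM each) for 2 h, 37 °C. Beads (5X, 50 ug/mL) then 1 h, 37 °C, dark.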
# * = called active by the depositor; ? = inconclusive; . = no result shown; [ ] = another dose, or the depositor's remark. Unless noted, the call rests on the fitted dose curve; in most records, active means well fitted curve in the direction sought with a large enough effect; inconclusive means small, poorly fitted or top-dose-only effect, or another doubt; inactive means no such curve, though single readings can be large; an effect the other way counts as inactive or inconclusive.
SMILES,L3MBTL1 inh,Eya2 inh,Six1-Eya2 blk,MBNL1 CUG block,CBFb RUNX1 block,CtBP-E1A inh
Cc1ccc(Cc2c(C(C)(C)C)nc3cc(C)c(Br)c(C)n23)cc1,.,.,4,.,.,0
COc1cc2[nH]c(=S)nc(NCc3ccccc3)c2cc1OC,.,?,-78*,?,.,-82*
CCCC(=O)NC(c1cccs1)c1cc([N+](=O)[O-])c2cccnc2c1O (stereo not drawn),?,1%,-90*,2%,.,-85*
O=C(NCc1ccc(F)cc1)c1ccc2c(c1)S(=O)(=O)c1ccccc1C2=O,.,.,-15,.,.,-8
CCOc1ccc2c(ccc(/C=C/c3cc(C)c4cccnc4c3O)[n+]2C)c1,.,.,-90*,.,.,-94*
Oc1ccc(-c2csc(NCc3ccco3)n2)cc1,.,-4%,-9,5%,-10%,-5
Oc1ccc(/C=N/N=C(c2ccccc2)c2ccccc2)c(O)c1O,3.5µM*,-2%,-24,7%,?,-17
COc1nnc(-c2ccc(N3CCOCC3)c(NC(=O)C3CCCCC3)c2)c2ccccc12,6%,1%,6,-8%,4%,-2
Cc1cc(C)nc(SCc2ccc(C(=O)N/N=C/c3cccc(O)c3O)cc2)n1,-12%,3%,-95*,?,3%,-96*
O=C(O)COc1ccccc1/C=C1\SC(=S)N(NC(=O)c2ccccc2O)C1=O,13µM*,34%,-73*,.,.,-81*
CCOC(=O)C1(C)CCCCCN1C(=O)c1ccccc1F (stereo not drawn),.,.,2,.,.,3
CC[C@H](C)[C@@H](NC(=O)O[C@@H]1C(=O)c2ccc(OC)cc2O[C@H]1c1cccc(C(F)(F)F)c1)C(=O)OC,.,.,.,.,-14%,.
CN(C)c1ccc(C(=O)C(O)c2ccccc2)cc1 (stereo not drawn),5%,-14%,2,?,14%,5
CCOc1ccc(N=Nc2cc(C(C)C)ccc2O)cc1,28µM*,4%,?,-7%[11.5 µM],-18%,?
CCc1ccc(NC(=O)CSc2ccc(-c3ccccn3)nn2)cc1,.,25%,?,5%,.,?
CC(C)c1nc(SCC(=O)Nc2ccc(C(=O)O)cc2)c2c3c(sc2n1)CCCC3,.,-4%,-83*,-1%,.,-16
C/C(=N\Nc1ccc(Cl)c(C(=O)O)c1)c1ccccn1,-5%,0%,-15,-5%,8%,-18
CC(C)NCC(O)c1ccc(O)c(O)c1 (stereo not drawn),.,-1%,8,-6%,-16%,-1
CN1CCc2c(sc3c2C(=O)NC(c2ccccn2)N3)C1 (stereo not drawn),?,7%,-67*,?,13%,?
Cc1cccc(-n2c(CNC(=O)c3ccccc3)nnc2SCC(=O)Nc2nccs2)c1,-4%,17%,3,0%,19%,0
Cc1ccc(NS(=O)(=O)N2CCCCC2)cc1,.,.,-4,.,.,7
Oc1c(Cl)cc(Cl)cc1/C=N/Nc1ncc(Br)cn1,5%,8%,-9,-2%,4%,-28
O=C(Nc1nc(-c2ccccn2)cs1)c1ccc(Br)s1,.,0%,?,13%,-22%,-71*
CCS(=O)(=O)Nc1cccc(-c2ccc3nnc(-c4cccnc4)n3n2)c1,.,4%,-67*,?,.,-85*
Cc1ccc(-c2nn(C)c(=O)c3ccccc23)cc1S(=O)(=O)NCCN1CCOCC1,-7%,-5%,-8,5%,7%,4
SMILES,L3MBTL1 inh,Eya2 inh,Six1-Eya2 blk,MBNL1 CUG block,CBFb RUNX1 block,CtBP-E1A inh
NC(Cc1cnc[nH]1)c1csc(Nc2ccc(C(F)(F)F)cn2)n1 (stereo not drawn),.,.,-90*,.,.,-92*
O=C(/C=C/c1ccc(F)cc1)NC(=S)NNC(=O)c1cnccn1,.,4%,-90*,9%,-29%,-81*
Cc1c(NC(=S)N/N=C/C=C/c2ccc([N+](=O)[O-])cc2)c(=O)n(-c2ccccc2)n1C,-4%,-2%,13,?,0%,31
O=C(NN=Cc1ccc(O)c(O)c1)c1ccccc1,.,.,-13,.,.,-4
CCCCn1c(N)c(N(CCOC)C(=O)C2CCN(c3ncnc4sc(C)c(C)c34)CC2)c(=O)[nH]c1=O,0%,1%,2,.,.,-90*
O=C1CC(c2ccco2)CC(O)=C1C=Nc1ccc(Br)cc1 (stereo not drawn),.,-23%,3,0%,-2%,5
Cc1ccc(CN2CCN(/N=C/c3sccc3C)CC2)c(C)c1,-15%,3%,?,-2%,-8%,?
COc1ccc(NC(=O)CN2C(=O)COc3ccc(S(=O)(=O)N4CCOCC4)cc32)cc1Cl,.,-1%,6,-3%,.,-92*
O=C(Oc1ccc(Br)cc1C(=S)N1CCCCC1)c1cc([N+](=O)[O-])cc([N+](=O)[O-])c1,.,-3%,-4,?,-4%,-2
Oc1ccccc1/C=N/Nc1nn[nH]n1,-21%,-6%,-91*,10%,?,.
COc1ccc(OC)c(C2C(C(C)=O)=C(C)Nc3ncnn32)c1 (stereo not drawn),4%,-2%,7,3%,.,7
NC(=S)N/N=C/c1ccccc1,4%,4%,2,12%,-1%,14
COc1ccc2nc(-c3ccc(Cl)cc3)cc(C(=O)O)c2c1,0%,14%,-3,10%,12%,-5
COc1ccc(-c2c(C)[nH]n3c(=O)c(Cc4ccccc4)c(C)nc23)cc1,6%,-3%,-67*,-10%,-4%,-71*
O=C1CCC(C2CCc3cc(O)ccc3C2)C1 (stereo not drawn),.,.,-12,.,.,3
O=[N+]([O-])c1cccc(C=NNc2ccc3ccccc3n2)c1O,.,.,-91*,.,.,-95*
COc1ccc(O)c(/C=N/NC(=O)c2ccc(CSc3nc(C)cc(C)n3)cc2)c1,12%,-2%,?,-4%,?,?
O=C(NCc1ccccn1)c1ccc(-c2ccccc2)cc1,2%,-3%,2,1%,10%,-22
Oc1ccc(CNc2cccc(C(F)(F)F)c2)c2cccnc12,13µM*,-3%,.,.,.,.
CC(NNC(=S)N1CCN(c2ccccn2)CC1)c1nccc2ccccc12 (stereo not drawn),.,.,-92*,.,.,3
CC[n+]1ccc(/C=C/c2ccc(N(C)C)cc2)c2ccccc21,25µM*,-3%,-2,?,-22%,-10
O=C(CSc1nnc2ccccn12)Nc1nsc(-c2ccccc2)n1,1%,1%,-7,0%,1%,-1
Cn1nnnc1SCc1ccc(C(=O)Nc2nccs2)cc1,28%[11.4 µM],-19%,-70*,0%,2%,-80*
O=C(/C=C\c1ccco1)c1ccc(NC(=O)c2ccco2)cc1,11µM*,-21%,-7,6%,?,-25
Cc1ncc(CO)c(/C=N/NC(=O)c2ccc(Br)cc2)c1O,?,-2%,.,.,?,.
